The values that follow come from PubChem BioAssay AID1490 (National Center for Advancing Translational Sciences (NCATS), 2009).

About 11,000 (3.5%) of roughly 310,000 compounds were called active. Another 4% or so got no clear call; they are omitted. This excerpt belongs to a sample that is enriched for actives. Values without a mark were called inactive. Calls come from the whole dose curve; as a rule, active = well fitted inhibition curve with a large enough effect; inconclusive = small, poorly fitted or top-dose-only effect, or another doubt; inactive = no such curve, though single readings can be large or run the other way.
Potency is the fitted concentration of half-maximal effect.

This experiment has as its target 4'-phosphopantetheinyl transferase ffp (Bacillus subtilis) (UniProt Q9F4F7). Description: qHTS Assay for Inhibitors of Bacillus subtilis Sfp phosphopantetheinyl transferase (PPTase).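 For largest response in the series, negative = inhibition: 0% = enzyme reaction without inhibitor and -100% = no enzyme wells.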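 Note: the enzyme is Sfp with the accession as filed and its product quenches rhodamine fluorescence.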 Conditions: Biochemical Sfp PPTase activity. The method, boiled down:
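After 15 min at room temperature with compound, 15 nM Sfp received 5 uM rhodamine-CoA plus 12.5 uM BHQ-2-ybbR (50 mM Hepes pH 7.6, 10 mM MgCl2). Rate came from the fluorescence difference over 30 min, ex 525/em 598 nm.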
On to `Cc1ccccc1N1CCN(CCCN2C(=O)C3CCCCN3C2=O)CC1` (stereo unspecified), for which the largest response in the series, negative = inhibition is 17.8%. `CCN(CC)S(=O)(=O)c1cc([N+](=O)[O-])ccc1N=Nc1c(O)n(C)c2ccccc12`: the largest response in the series, negative = inhibition is 22.9%. The same measure, in the same setting: the figure for `O=C(O)CS/C(=C\c1ccc(F)cc1)c1nc2ccccc2s1` is 27.3%. Take `COc1ccc(Cl)cc1-n1c(=S)sc2c(=O)n(-c3ccc(F)cc3)c(SCC(=O)O)nc21`: the Potency is 14.1 µM (active).

On to `O=S(=O)(NC1CC1)c1ccc(Cl)cc1`, for which the largest response in the series, negative = inhibition was 10.7%. With `CN(Cc1ccccc1)C(=O)C1CCCN(c2ncnc3c2nc2n3CCCCC2)C1` (stereo unspecified), the largest response in the series, negative = inhibition was -5.59%.

As for `CCOc1ccc(Nc2nc(Cc3nnc(SCC(=O)NC4CCCC4)n3C)cs2)cc1`, the Potency is 89.1 µM (active).

Turning to `CCC1OC(c2ccc([N+](=O)[O-])cc2)=Nc2ccccc21` (stereo unspecified), the largest response in the series, negative = inhibition was -5.21%. Still for that read-out and setting: the figure for `Cc1ccc(C)c(NC(=S)NNC(=O)c2csc(C)c2)c1` is 9.77%. As for `Clc1ccccc1CSc1nnc(-c2ccco2)c(-c2ccco2)n1`, the Potency is 20 µM (active).

For `CNc1ccc(NC(C)=O)cc1[N+](=O)[O-]`, the largest response in the series, negative = inhibition is 18.8%. As to `CC(C)(C)C(=O)OCc1nc(-c2ccc(O)c(O)c2)cs1`, the Potency was 56.2 µM (active). Regarding `c1ccc(CSc2nnc(-c3ccco3)c(-c3ccco3)n2)cc1`, the Potency was 35.5 µM (active). In the case of `COc1ccc(-c2cc(=O)oc3cc(OCC(=O)N[C@@H](Cc4c[nH]c5ccccc45)C(=O)O)ccc23)cc1`, the largest response in the series, negative = inhibition was -17.5%.

Regarding `O=C(CCC1CCCN(C(=O)c2ccc(F)c(F)c2)C1)N1CCN(c2ccccn2)CC1` (stereo unspecified), the largest response in the series, negative = inhibition was 7.09%. As to `Cc1cccc(N2C(=O)CC(SC(N)=Nc3ccccc3)C2=O)c1` (stereo unspecified), the largest response in the series, negative = inhibition was 10.8%. `Cc1cccc(OCc2ccc(C(=O)Nc3ccc(F)cc3)cc2)c1`: the largest response in the series, negative = inhibition was 10.4%. As to `CCOC(=O)C1=C(CN2CCc3ccccc32)NC(=O)NC1c1ccc(Cl)cc1` (stereo unspecified), the largest response in the series, negative = inhibition was -11.6%. Take `Cn1c(SCc2nc3ccccc3s2)nnc1-c1ccc2c(c1)OCO2`: the Potency is 14.1 µM (active). With `O=C(CCC1CCCC1)N=C1SC2CS(=O)(=O)CC2N1Cc1ccccc1` (stereo unspecified), the largest response in the series, negative = inhibition was 11.9%. On to `COc1ccc2[nH]cc(CCNc3ncnc4ccc(-c5ccc(C(=O)N(C)C)cc5)cc34)c2c1`, for which the largest response in the series, negative = inhibition is -5.41%.

Consider `N=c1c2c(-c3ccccc3)c(-c3ccccc3)oc2ncn1Cc1ccco1`, for which the largest response in the series, negative = inhibition was -5.12%.

As for `CC(C)(C)c1ccc(CN2C(=O)c3ccccc3S2(=O)=O)cc1`, the largest response in the series, negative = inhibition is -8.95%. Consider `O=C(CSc1nnc(-c2cccnc2)n1Cc1ccco1)c1ccc(Cl)cc1`, for which the largest response in the series, negative = inhibition is 5.12%. On to `CN(CC(=O)Nc1ccc(Cl)cc1)C(=O)CNC(=O)c1ccc2ccccc2c1`, for which the largest response in the series, negative = inhibition is 1.11%.

Consider `NS(=O)(=O)c1ccc(NC(=S)N2CCCC2)cc1`, for which the largest response in the series, negative = inhibition was 13.2%. Consider `Fc1ccc(COc2ccc(-c3nnco3)cc2)cc1`, for which the largest response in the series, negative = inhibition was 12.8%. As for `O=C(CN1C(=O)c2ccccc2C1=O)NCc1ccc(C(=O)O)cc1`, the largest response in the series, negative = inhibition is 9.6%. On to `CCn1c(C)c(C)c2cc(C(=O)N3CCN(c4cccc(C)c4C)CC3)ccc21`, for which the largest response in the series, negative = inhibition is -24.3%. As to `CCc1ccc(NC(=O)C(=O)NNC(=O)c2cccs2)cc1`, the largest response in the series, negative = inhibition was 6.91%. As to `COc1ccc(N2CCN(S(=O)(=O)c3ccc4c(c3)N(C(C)=O)CCO4)CC2)cc1`, the largest response in the series, negative = inhibition is 11.9%. On the same count and under the same terms, the figure for `CC(C)C(=O)N1CC(=O)Nc2ccc(F)cc2C1c1ccc(F)cc1` (stereo unspecified) is 17.9%; for `COc1ccccc1C(=O)N/C(=C/c1ccc2c(c1)OCO2)C(=O)Nc1cccc(C(=O)O)c1` it is -9.69%; for `Cc1ccc(S(=O)(=O)Nc2nc3ccccc3nc2N2CCc3ccccc3C2)cc1` it is 9.29%. Regarding `CCN(CC)C(=O)c1sc2nc(-c3ccccc3)ccc2c1N`, the Potency is 20 µM (active).

With `CCc1c(C)sc(NC(=O)c2cccs2)c1C(N)=O`, the Potency was 14.1 µM (active). On to `Cn1c(CSCC(=O)Nc2ccccc2)nnc1SCc1ccccc1`, for which the largest response in the series, negative = inhibition is -1.75%. For the molecule `CC[C@H](C)[C@H](NC(=O)[C@H](Cc1ccc(O)cc1)NC(=O)[C@@H](NC(=O)[C@H](CCCN=C(N)N)NC(=O)[C@@H](N)CC(=O)O)C(C)C)C(=O)N[C@@H](Cc1cnc[nH]1)C(=O)N1CCC[C@H]1C(=O)N[C@@H](Cc1ccccc1)C(=O)O`, the largest response in the series, negative = inhibition is -1.37%. For the molecule `CCOc1ccccc1NC(=O)Cc1cccs1`, the largest response in the series, negative = inhibition is 13.9%. `c1ccc(NCc2cccc3ccccc23)nc1`: the largest response in the series, negative = inhibition was -7.37%.

On to `CCOC(=O)c1c(NC(=S)NC(=O)c2ccco2)sc2c1CCCC2`, for which the largest response in the series, negative = inhibition was -0.0002%. Same read-out and setting: the figure for `CCOCCCNc1nc(-c2ccccc2)nc2ccccc12` is 14.7%; for `Cc1ccc(-c2csc(NC3OC(=O)c4ccccc43)n2)cc1` (stereo unspecified) it is 7.08%; for `COc1ccc(N(CC(=O)NCc2ccc(F)cc2)C(=O)CCC(=O)Nc2nccs2)cc1` it is -11.5%.

Consider `C=CCn1c(SCc2c(C)noc2C)nc2sc3c(c2c1=O)CCC(C)C3` (stereo unspecified), for which the largest response in the series, negative = inhibition is -23.8%. As to `CCOCc1nnc(NC(=O)CCC2CCCCC2)s1`, the largest response in the series, negative = inhibition is 18.1%.

Turning to `Cc1ccc(/C=C(\C#N)C(=O)Nc2cccc3ncccc23)o1`, the Potency is 8.91 µM (active). `O=C(Nc1ccccc1)/C(=C\c1ccco1)NC(=O)c1ccco1`: the Potency is 44.7 µM (active). `CCOC(=O)c1ccccc1CN1C(=O)c2ccccc2S1(=O)=O`: the largest response in the series, negative = inhibition is -2.27%. The same measure, in the same setting: the figure for `CC(C)c1ccc(-c2nn[nH]n2)cc1` is 21.7%; for `COc1cc(C2C(C(=O)c3ccco3)=C(O)C(=O)N2c2cc(C)on2)ccc1OCc1ccccc1` (stereo unspecified) it is 0.107%; for `O=c1c([N+](=O)[O-])cc(C(F)(F)F)cn1Cc1cccc(Cl)c1` it is 3.19%. For the molecule `COc1cc(C(=S)NCc2ccccc2)cc(Br)c1O`, the Potency is 8.91 µM (active). As for `Cc1ccccc1C(=O)N1CCN(c2ccc(NC(=O)c3cccs3)cc2)CC1`, the largest response in the series, negative = inhibition is 13.1%. `O=C(NCc1ccccc1Cl)c1ccc2c(=O)n(CC3CCCO3)c(=S)[nH]c2c1` (stereo unspecified): the largest response in the series, negative = inhibition was 12.5%. With `Cc1c(CC(=O)N2CCN(C(=O)C3COc4ccccc4O3)CC2)c(=O)oc2c(O)c(O)ccc12` (stereo unspecified), the largest response in the series, negative = inhibition is -23.7%. The same measure, in the same setting: the figure for `O=C(Cn1cnc2ccccc21)N/N=C/c1ccco1` is 15.1%; for `CC1(C)C(C=C(Cl)Cl)C1C(=O)NC(O)C(=O)c1ccccc1` (stereo unspecified) it is 3.88%.

Turning to `COc1ccc(-c2c(C#Cc3ccccc3)c3ccccc3n2C)cc1`, the largest response in the series, negative = inhibition was -20.7%.

With `Cc1ccc(-c2nn(-c3ccccc3)cc2/C=C2\SC(=S)N(CCCCCC(=O)O)C2=O)o1`, the Potency is 39.8 µM (active). For `COc1ccc(N2CCN(C(=O)c3ccc(N4CCCCS4(=O)=O)cc3)CC2)cc1`, the largest response in the series, negative = inhibition is 1.49%.
